Only some compounds are listed: those with a hit (about 4% of all), similar ones and a draw of the others.
EBV LMP1 NFkB: EBV LMP1-driven NF-kappaB luciferase reporter inhibitors, primary screen, cell-based, luminescence, single point; inhibition, % at 12.5 µM; 350,000 tested, 0.69% active; AID 504558, 2011; LMP1-induced NF-kappaB luciferase reporter cells; in the data active = inhibition above about 41%; inconclusive = no clear call, values can overlap the other calls;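 also: 0% = neutral control wells and 100% = reference inhibitor control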
MITF TRPM1 inh: inhibitors of MITF-dependent TRPM1 promoter reporter, primary screen, cell-based, SK-MEL-5, single point, luciferase; AID 488899, 2010; inhibition, % at 12.5 µM; SK-MEL-5 TRPM1 promoter luciferase, 24 h; 330,000 tested, 0.83% active;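 active = mean inhibition across replicates of 60% or more, whatever share of single replicates reaches that level; inconclusive = some that reach 60%, reason not given; inactive = mean inhibition across replicates below 60%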
MITF act: activators of MITF-driven TRPM1 promoter reporter, primary screen, cell-based, SK-MEL-5, luciferase, single point. SK-MEL-5 TRPM1-promoter luciferase, 24 h; % of positive control, neutral wells = 0. activation, % at 12.5 µM. 300,000 tested, 0.75% active;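 active = mean activation of at least 80% with every replicate also reaching 80%; inconclusive = mean reaches 80% but some replicate falls short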;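 also: 0% = neutral control wells and 100% = parthenolide positive control wells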
esBAF inh: Bmi1 luciferase reporter increase in mESCs, primary screen, esBAF inhibitor project, mouse ES cells, Bmi1 luciferase knock-in, single point; 24 h; 100% = twice the neutral-well signal; reporter increase, % at 12.5 µM; 350,000 tested, 2% active; in the data active = activation above about 40%; inconclusive = no clear call, values can overlap the other calls;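 also: 0% = median of the plate's neutral control wells and 100% = double that signal; a rise in the Bmi1 reporter signal indicates esBAF inhibition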
Wnt act: Wnt/beta-catenin pathway activators, primary screen, cell-based, plate reader, single point | Wnt/beta-catenin reporter cell assay, activator | activation, % at 9.35 µM | 300,000 tested, 1.2% active | AID 743398, 2014; in the data active = activation above about 30%, passing the limit was not always enough; inconclusive = no clear call, values can overlap the other calls;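 also: 0% = neutral control wells and 100% = positive control wells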
Statin myotox sup: suppressors of statin myotoxicity in C2C12 myotubes, primary screen, cell-based, single point, plate reader. C2C12 myotubes + simvastatin, ATP luminescence, 48 h; scaled: DMSO 0, geranylgeraniol control 100. 330,000 tested, 0.78% active. rescue of ATP level, % at 7.49 µM;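 active = mean ATP rescue above about 67%, or every replicate alone reaching that limit, limit read from the data, passing the limit was not always enough; inconclusive = no clear call, values can overlap the other calls; inactive = mean under the limit and some replicate under it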;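 also: myotubes were challenged with 10 µM simvastatin during compound exposure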
* = called active by the depositor; ? = inconclusive; . = no result given.

SMILES	EBV LMP1 NFkB	MITF TRPM1 inh	MITF act	esBAF inh	Wnt act	Statin myotox sup
CCOC(=O)c1cc2c(ccn2C)n1CC(=O)N1C(C)CCCC1C (stereo not given)	3	17	-11	.	-1	.
O=C(NCc1ccc(F)cc1)Nc1cccc(Cl)c1	-3	-61	63	.	-8	.
O=C(COc1ccc(F)cc1Br)N1CCc2ccccc21	-9	-42	17	24	72*	0
Cc1noc(C)c1S(=O)(=O)Nc1ccc2c(c1)CC(=O)N([C@H](C)CO)C[C@H](C)[C@@H](CN(C)Cc1ccc(Cl)c(Cl)c1)O2	.	.	.	9	.	134*
CC(=O)Nc1cnc(-c2cc(C)c(O)c(C)c2)cn1	.	.	.	72*	0	-5
CCn1ccc(C(=O)Nc2c(C)nn(Cc3c(F)c(F)c(F)c(F)c3F)c2C)n1	-4	-1	5	.	-1	.
COc1ccc(C2CC(=O)N(CC(=O)NCC3CCCO3)c3ccccc3S2)cc1OC (stereo not given)	5	-1	1	4	-8	1
CCC[C@H]1COCCS(=O)(=O)N1Cc1ccccc1F	9	-7	3	-3	-3	79*
OCCCCNCc1ccc(OCc2ccc(Cl)cc2Cl)cc1	-2	-5	6	1	.	10
Fc1ccc2nc3[nH]c4ccccc4c3nc2c1	-117	-24	.	35	100*	10
COc1ccc(/C=C2\CCOC2=O)cc1	0	-8	10	.	.	.
CC(Oc1ccccc1)C(=O)N1CCN(c2ncccn2)CC1 (stereo not given)	-8	-3	4	10	-5	-3
O=C(Nc1nccs1)c1ccc(COc2ccc(Cl)cc2)o1	-14	-18	17	.	.	.
COc1ccc(Cc2nc3ccc(C(=O)N4C[C@@H](C)O[C@@H](C)C4)cc3o2)cc1OC	-9	-68	75	69*	9	0
OCC1OC(n2cnc3c(NCCc4ccccc4)ncnc32)C(O)C1O (stereo not given)	7	-43	43	36	30	3
O=C(CCNc1cccc(F)c1)c1cc2ccccc2o1	46*	-8	7	.	4	.
Cc1ccnc(NC(=O)CC(NC(=O)c2ccccc2Cl)c2ccccc2)c1 (stereo not given)	-7	-56	58	52*	-4	8
Cc1cccc(C)c1NC(=O)CN(C)C(=O)c1ccc(-c2cccc(C(F)(F)F)c2)o1	55*	-13	17	3	2	9
O=C(OCC(=O)N1CCc2ccccc21)c1ccc(Br)o1	1	8	-7	-2	2	4
Cc1ccc(-n2[nH]c(C)c(C=Nc3cc(C)ccn3)c2=O)cc1	-4	1	2	6	5	89*
O=C(c1cc(COc2cccc(C(F)(F)F)c2)on1)N1CCCC1	-9	.	.	70*	-1	-3
C[C@H]1COC2=C1C(=O)C(=O)c1c2ccc2c1CCCC2(C)C	-20	84*	-83	29	.	1
O=C1[C@H]2[C@@H](c3ccc(F)cc3)N3C(=O)N(c4ccccc4)C(=O)[C@@]3(Cc3ccc(Cl)cc3)[C@H]2C(=O)N1C1CCCCC1	7	3	-4	3	-5	-9
N=C1C(c2nc3ccccc3[nH]2)=C(O)CN1c1ccccc1	-21	-42	45	63*	6	-115
N/C(=N\OC(=O)CC1CCCCC1)c1ccc(Cl)cc1	-1	-27	28	41*	22	-6
SMILES	EBV LMP1 NFkB	MITF TRPM1 inh	MITF act	esBAF inh	Wnt act	Statin myotox sup
C#CCOCCOCCOCCNc1nc(N2CCN(C(=O)CCCCCCCCCCNC(=O)Cn3cc(CCCCCN)nn3)CC2)nc(N2CCN(C(=O)CCCCCCCCCCNC(=O)[C@H]([C@@H](C)CC)n3cc(CCCCCN)nn3)CC2)n1	-1	97*	-96	6	.	-246
Cc1nn(-c2ccccc2)c(Cl)c1CN(C(=O)CCl)c1ccc(Cl)cc1	7	91*	-90	.	.	.
CCSc1nnc(NC(=O)COc2cccc3ccccc23)s1	-1	15	-15	-3	.	6
CC1CCCCC12NC(=O)N(CC(=O)NCc1cccs1)C2=O (stereo not given)	0	.	.	3	-2	11
N#C/C(=C(\O)c1cc(Cl)sc1Cl)c1nc2ccccc2[nH]1	7	-10	9	4	-3	-12
COc1cccc(C(=O)NCCCNC(=O)c2ccco2)c1	-1	11	-10	-8	-1	-4
O=C(COC(=O)CCN1C(=O)/C(=C\C=C\c2ccccc2)SC1=S)Nc1ccc(Br)cc1	13	64*	-64	.	-1	.
O=C1c2ccccc2C(=O)N1CCOc1cccc(Br)c1	-4	-19	19	41*	14	-7
COc1cccc(-c2nc(-c3ccc(NC(=O)c4ccncc4)cc3)no2)c1	-1	8	.	20	.	0
CCn1c(SCc2ccccc2)nnc1-c1ccc(S(=O)(=O)N2CCCCC2)cc1	0	9	.	-15	-7	.
O=C(CCNC(=O)c1ccccc1Cl)Nc1nc2ccc(F)cc2s1	-24	-49	50	52*	18	3
CN1CCN(C(c2ccc(F)cc2)c2ccc3cccnc3c2O)CC1 (stereo not given)	-11	-11	14	1	.	-3
COc1ccc(C(CCNC(C)c2ccccc2)C(C)C)cc1 (stereo not given)	.	.	.	.	-14	.
CS(=O)(=O)c1ccc2nc(NC(=O)c3cc4ccccc4o3)sc2c1	-11	-26	31	67*	17	-21
C[C@H]1CN([C@@H](C)CO)C(=O)c2cc(NC(=O)Nc3ccc(F)cc3)ccc2O[C@H]1CN(C)S(=O)(=O)c1ccccc1	.	.	.	5	.	-27
O=C(C[C@@H]1C/C=C\C[C@@H](Cc2ccc(F)cc2)C(=O)OC[C@@H](Cc2ccccc2)NC1=O)N[C@H](CO)Cc1ccccc1	1	-3	4	7	-5	-1
O=C(CN1CCCCC1)Nc1ccc(Br)cc1[N+](=O)[O-]	-9	-19	23	49*	0	-4
CCC(C)c1ccc(N(C(=O)c2ccco2)C(C(=O)NC2CCCC2)c2cccnc2)cc1 (stereo not given)	-49	-25	28	86*	5	10
CC(C)Oc1ccc(F)cc1-c1cc(C(=O)Nc2ccccc2)[nH]n1	.	.	.	7	-3	-3
COCCNC(=O)CSc1nc2ccc(N3CCOCC3)cc2c(=O)n1Cc1ccc(OC)cc1	-14	-43	.	78*	.	-17
O=C1CC(c2ccccc2)=Nc2ccccc2N1Cc1ccccc1	14	1	-2	.	-2	.
CCOc1ccc2nc(NC(=O)C(NS(=O)(=O)c3cccc4nsnc34)C(C)C)sc2c1 (stereo not given)	-12	.	.	12	-3	27
COc1ccc(NC(=O)c2cc(C3CCCCN3S(=O)(=O)Cc3ccccc3)on2)cn1 (stereo not given)	.	.	.	51*	-2	-5
CC(=O)Nc1cc(C)nn1-c1nc2ccccc2s1	-5	11	-15	.	1	.
